# BJeLR viability: BJeLR cell viability loss; BJeLR (HRASV12) viability, CellTiter-Glo ATP luminescence, 48 h; inhibition, % (concentration not given with the values); 300,000 compounds, 0.17% hits; in the data active means inhibition above about 50%
# PrPC surface inh: reduces human prion protein on the cell surface; 370,000 compounds, 0.43% hits; inhibition, % at 13.8 µM; cell surface PrPC, TR-FRET read-out; P04156; in the data active means inhibition above about 24%; further: 0% = median of the test wells and 100% = reference compound wells
# GDH-TPI counter: GDH-TPI coupled enzyme inhibition counter-screen; GDH-TPI coupled enzyme counterscreen, NADH absorbance; inhibition, % at 4.8 µM; 360,000 compounds, 1.2% hits; in the data active means inhibition above about 30%;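 further: 0% = DMSO wells and 100% = wells lacking the enzyme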
# FBA Mtb inh: inhibitors of M. tuberculosis fructose-bisphosphate aldolase. P9WQA3. purified M. tuberculosis FBA, fluorescence read-out. inhibition, % at 1 µM. 360,000 compounds, 2.3% hits. AID 588726; in the data active means inhibition above about 27%;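 further: 0% = vehicle and 100% = reference inhibitor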
# Target sequence (P9WQA3 whole entry, looked up): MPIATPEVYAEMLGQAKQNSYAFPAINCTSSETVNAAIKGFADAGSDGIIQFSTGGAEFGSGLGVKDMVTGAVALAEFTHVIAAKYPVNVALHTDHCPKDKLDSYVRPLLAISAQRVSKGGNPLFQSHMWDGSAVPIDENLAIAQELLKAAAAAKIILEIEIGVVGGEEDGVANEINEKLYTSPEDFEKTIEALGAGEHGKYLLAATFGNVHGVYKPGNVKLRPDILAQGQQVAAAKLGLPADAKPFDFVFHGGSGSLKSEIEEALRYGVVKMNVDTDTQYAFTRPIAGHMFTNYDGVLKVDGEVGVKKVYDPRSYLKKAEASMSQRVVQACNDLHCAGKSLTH
# PrP UTR inh: inhibition of PrP 5' UTR reporter expression | cell-based PrP 5' UTR mRNA reporter, plate reader | inhibition, % (concentration not given with the values) | 340,000 compounds, 0.35% hits | AID 488862; in the data active means inhibition above about 52%; further: 0 = median of the neutral control wells
# PfHsp40 yeast: rescue of PfHsp40-mediated yeast toxicity; 340,000 compounds, 0.68% hits; AID 504582; S. cerevisiae expressing PfHsp40, growth rescue, ATP luminescence; growth rescue, % at 12.5 µM; in the data active means growth rescue above about 28%, passing the limit was not always enough;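 further: yeast W303a lacking pdr1 and pdr3 grown in galactose medium; growth measured after three days at 30 °C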
# * hit, by the source's call; nt = not tested or not shown; + = active, no number. Hits are enriched below; roughly 4.5% of the tested compounds scored in any of these assays.
SMILES,BJeLR viability,PrPC surface inh,GDH-TPI counter,FBA Mtb inh,PrP UTR inh,PfHsp40 yeast
C=CCNC(=O)c1c(N)n(Cc2ccco2)c2nc3ccccc3nc12,3,1,11,113*,-18,1
COc1ccc(NC(=O)CN(C)C(=O)c2cccc3ccccc23)cc1,-5,-1,1,131*,-14,1
Cc1c(CC(=O)N2CCN(C(=O)C3COc4ccccc4O3)CC2)c(=O)oc2cc(O)cc(O)c12 (stereo unspecified),7,0,17,177*,-23,-2
C[C@H]1[C@@H](OC(=O)Nc2cc(Cl)ccc2Cl)CC[C@@]23CCCN2C(=O)CCC[C@@H]13,nt,6,nt,nt,nt,nt
CCN(CC)CCNCc1nc2ccccc2c(=O)n1-c1ccc(F)cc1,-4,6,6,0,-15,0
COc1cc(/C=C(\C#N)C(=O)NC2CCCCC2C)ccc1OS(=O)(=O)c1ccc(C)cc1 (stereo unspecified),84*,-2,10,0,-16,0
CC1(C(=O)NS(=O)(=O)c2cccs2)CCN1C(=O)C1(c2ccc(Cl)cc2)CCC1 (stereo unspecified),nt,10,9,0,nt,nt
CCS(=O)(=O)N1Cc2ccccc2CC1C(=O)OCC(=O)Nc1ccc(C)cc1 (stereo unspecified),1,5,117*,1,-26,-1
CCn1c(CC(=O)Nc2ccc(C)cc2)n[nH]c1=S,5,7,5,4,-13,2
O=C(c1ccco1)N1CCC(Oc2cccnc2)CC1,nt,1,nt,nt,nt,nt
Clc1ccc([C@H]2OC[C@@]3(CNC4CCCCC4)CS[C@H](c4ccc(Cl)cc4)N23)cc1,nt,7,nt,nt,nt,nt
O=c1[nH]c(SCc2ccccc2F)nc2ccccc12,-7,3,2,1,-26,nt
CCC(C)OC(=O)c1c(N)n(Cc2cccs2)c2nc3ccccc3nc12 (stereo unspecified),-8,17,7,137*,-40,1
CC(=O)Cc1nsc(NC(=O)c2ccc(-c3ccccc3Cl)o2)n1,-2,4,33*,4,-33,6
COc1ccc(NC(=O)[C@H](C)NC(=O)C2CCN(S(=O)(=O)c3ccc(C)cc3)CC2)cc1,-12,11,2,-2,-2,9
CCOc1cc(/C=N/NC(=O)c2cccnc2)ccc1O,-1,2,38*,-10,-12,0
CCN(CC)S(=O)(=O)c1cccc(C(=O)N/N=C/c2ccc(O)c(O)c2O)c1,nt,4,22,-5,-5,202*
CCCCCCCCN1C(=O)[C@@H](CC(=O)N2CCCCC2)C[C@@]2(C(=O)OC)C1=C[C@H](C(C)C)O[C@@H]2C1CC1,nt,-2,nt,nt,nt,nt
O=C(COc1ccc2c(-c3ccccc3)cc(=O)oc2c1)Nc1cccnc1,4,4,5,0,-11,1
Cc1nc(N/N=C/c2cccnc2)cc(N2CCOCC2)n1,nt,-13,31*,-2,nt,nt
CCCCn1c(N)c(N(CC)C(=O)CCc2ccccc2)c(=O)[nH]c1=O,-16,6,1,-1,-21,-1
O=C(Nc1ncccc1O)c1cccc(S(=O)(=O)N2CCc3ccccc32)c1,13,0,-2,0,-14,66*
COc1cc2c(cc1OC)C(C)=NC1(CCCCC1)C2,-1,-6,15,186*,2,0
Nc1nc(N)c2nc(-c3ccccc3)c(N)nc2n1,-3,-16,33*,nt,-9,2
CN(C)CC(=O)N[C@H]1C[C@@H]2O[C@H](CO)CC[C@@H]2O[C@@H]1CCc1ccc(-c2ccc(F)cc2)cc1,nt,-14,nt,nt,nt,nt
COC1=CC(=O)c2nc(Cl)ccc2C1=O,nt,-10,nt,0,nt,nt
COc1ccccc1C1C(C(=O)c2cc3ccccc3o2)=C(O)C(=O)N1c1cc(C)on1 (stereo unspecified),0,5,31*,7,0,1
CCOC(=O)c1csc(NC(=O)C2CCCN(S(=O)(=O)c3ccc([N+](=O)[O-])cc3)C2)n1 (stereo unspecified),nt,-16,nt,nt,nt,nt
